Inconclusive results are not listed. Active and inactive are the calls of the source. How the calls were made is not given here.
Biological target: Histone-lysine N-methyltransferase 2A (Homo sapiens) (UniProt Q03164)
Assay: Inhibitor SAR for Compounds Targeting the Menin-MLL Interaction in MLL Related Leukemias: Competition With Fluorescein Labeled MLL-derived Peptide
Conditions: Menin-MLL fluorescein peptide fluorescence polarization competition
Description: qHTS Assay for Inhibitors Targeting the Menin-MLL Interaction in MLL Related Leukemias NIH Chemical Genomics Center [NCGC] NIH Molecular Libraries Probe Centers Network [MLPCN] MLPCN Grant: MH084875-01A1 Assay Submitter (PI): Jolanta Grembecka, Tomasz Cierpicki, University of Virginia Translocations of the MLL (Mixed Lineage Leukemia) gene are frequently found in human leukemias affecting both children and adults. Fusion of MLL to one of more than 60 genes results in generation of oncogenic proteins upregulating Hox genes, which are vital to blood cell development. Patients harboring fusion of the MLL gene suffer from aggressive leukemias and respond poorly to available therapies. All of the oncogenic fusion proteins have a preserved N-terminal fragment of MLL that has been identified to interact with menin. It has been recently discovered that association with menin is critical to the leukemogenic activity of the MLL fusion oncoproteins. Selective targeting of the menin-MLL interaction could provide an attractive therapeutic approach to develop novel drugs for MLL-related leukemias. Small molecules blocking the menin-MLL interaction should reverse the oncogenic potential of MLL fusion proteins. We have developed and optimized a fluorescence polarization-based assay for the identification of Menin-MLL inhibitors. The assay was run employing two different MLL-derived peptides. The present assay uses a 12 amino acid peptide labeled with fluorescein at its N-terminus. This peptide consists of the menin high affinity binding motif from MLL and is potently bound by menin. Another peptide with a mutated sequence, labeled with Texas Red, was used in parallel as a less stringent screen for inhibitors. The present assay was run to characterize initial structure activity relationships.
The Menin protein, the MLL-wild type (w.t.) derived peptide (N-terminal 12 amino acids), the MLL-derived peptide labeled with Texas Red and the MLL-w.t. peptide labeled with Fluorescein were kindly supplied by laboratory of Dr. Jolanta Grembecka, University of Virginia. All protein and peptide solutions were stored in single use aliquots at -80C. The Eu3+ Cyrptate-conjugated mouse monoclonal antibody anti-6 Histidine (Eu3+-AB) and the Streptavidin-XL665 conjugate (XL665) were purchased from Cisbio International (Bedford, MA). All antibody and XL665 conjugate solution stocks were stored in single use aliquots at -20C. The Buffer components for all assays were purchased from Sigma-Aldrich (St. Louis, MO) and Invitrogen (Carlsbad, CA). FP Assay Reagents: 1. FP reaction buffer: 50 mM Tris-HCl pH 7.5, 50 mM NaCl, 1mM DTT. Before use, 0.05% BSA is added. 2. Menin protein, MLL-w.t. labeled with fluorescein, MLL-mutant peptide labeled with texas red. Stored in singe use aliquots at -80C. 3. MLL-w.t. unlabeled peptide as positive control: 10 uM final in FP buffer. FP Assay Procedure: 1. Prepare Menin at 200 nM, MLL-w.t.-fluorescein at 25 nM, and MLL-mutant-texas red at 50 nM mixture in FP buffer. 2. Prepare Menin at 200 nM, MLL-w.t.-fluorescein at 25 nM, MLL-mutant-texas red at 50 nM, and 10 uM MLL-w.t. unlabeled mixture in FP buffer. 3. Prepare MLL-w.t.-fluorescein at 25 nM and MLL-mutant-texas red at 50 nM mixture in FP buffer. 3. Dispense 4 ul per well of reagent in step 1 in columns 2, 4 - 48 in a black 1536 well plate, dispense 4 ul per well of reagents from steps 2 and 3 in columns 1 and 3 respectively. Incubate plate at ambient for 15 minutes. 4. Transfer 23 nl per well of compound to plate and incubate at ambient for 1 hr. 5. Read fluorescence polarization for each label using the PerkinElmer Envision. Envision protocol for fluorescein: FITC FP Dual Enh Mirror, Excitation filter 480, Emission filter (1) P-pol 535, Emission filter (2) S-pol 535 Envision protocol for texas red: FP Dual Enh Mirror, Excitation filter 555, Emission filter (1) P-pol 632, Emission filter (2) S-pol 632

Chain of Histone-lysine N-methyltransferase 2A (Homo sapiens) (Q03164 whole entry, looked up): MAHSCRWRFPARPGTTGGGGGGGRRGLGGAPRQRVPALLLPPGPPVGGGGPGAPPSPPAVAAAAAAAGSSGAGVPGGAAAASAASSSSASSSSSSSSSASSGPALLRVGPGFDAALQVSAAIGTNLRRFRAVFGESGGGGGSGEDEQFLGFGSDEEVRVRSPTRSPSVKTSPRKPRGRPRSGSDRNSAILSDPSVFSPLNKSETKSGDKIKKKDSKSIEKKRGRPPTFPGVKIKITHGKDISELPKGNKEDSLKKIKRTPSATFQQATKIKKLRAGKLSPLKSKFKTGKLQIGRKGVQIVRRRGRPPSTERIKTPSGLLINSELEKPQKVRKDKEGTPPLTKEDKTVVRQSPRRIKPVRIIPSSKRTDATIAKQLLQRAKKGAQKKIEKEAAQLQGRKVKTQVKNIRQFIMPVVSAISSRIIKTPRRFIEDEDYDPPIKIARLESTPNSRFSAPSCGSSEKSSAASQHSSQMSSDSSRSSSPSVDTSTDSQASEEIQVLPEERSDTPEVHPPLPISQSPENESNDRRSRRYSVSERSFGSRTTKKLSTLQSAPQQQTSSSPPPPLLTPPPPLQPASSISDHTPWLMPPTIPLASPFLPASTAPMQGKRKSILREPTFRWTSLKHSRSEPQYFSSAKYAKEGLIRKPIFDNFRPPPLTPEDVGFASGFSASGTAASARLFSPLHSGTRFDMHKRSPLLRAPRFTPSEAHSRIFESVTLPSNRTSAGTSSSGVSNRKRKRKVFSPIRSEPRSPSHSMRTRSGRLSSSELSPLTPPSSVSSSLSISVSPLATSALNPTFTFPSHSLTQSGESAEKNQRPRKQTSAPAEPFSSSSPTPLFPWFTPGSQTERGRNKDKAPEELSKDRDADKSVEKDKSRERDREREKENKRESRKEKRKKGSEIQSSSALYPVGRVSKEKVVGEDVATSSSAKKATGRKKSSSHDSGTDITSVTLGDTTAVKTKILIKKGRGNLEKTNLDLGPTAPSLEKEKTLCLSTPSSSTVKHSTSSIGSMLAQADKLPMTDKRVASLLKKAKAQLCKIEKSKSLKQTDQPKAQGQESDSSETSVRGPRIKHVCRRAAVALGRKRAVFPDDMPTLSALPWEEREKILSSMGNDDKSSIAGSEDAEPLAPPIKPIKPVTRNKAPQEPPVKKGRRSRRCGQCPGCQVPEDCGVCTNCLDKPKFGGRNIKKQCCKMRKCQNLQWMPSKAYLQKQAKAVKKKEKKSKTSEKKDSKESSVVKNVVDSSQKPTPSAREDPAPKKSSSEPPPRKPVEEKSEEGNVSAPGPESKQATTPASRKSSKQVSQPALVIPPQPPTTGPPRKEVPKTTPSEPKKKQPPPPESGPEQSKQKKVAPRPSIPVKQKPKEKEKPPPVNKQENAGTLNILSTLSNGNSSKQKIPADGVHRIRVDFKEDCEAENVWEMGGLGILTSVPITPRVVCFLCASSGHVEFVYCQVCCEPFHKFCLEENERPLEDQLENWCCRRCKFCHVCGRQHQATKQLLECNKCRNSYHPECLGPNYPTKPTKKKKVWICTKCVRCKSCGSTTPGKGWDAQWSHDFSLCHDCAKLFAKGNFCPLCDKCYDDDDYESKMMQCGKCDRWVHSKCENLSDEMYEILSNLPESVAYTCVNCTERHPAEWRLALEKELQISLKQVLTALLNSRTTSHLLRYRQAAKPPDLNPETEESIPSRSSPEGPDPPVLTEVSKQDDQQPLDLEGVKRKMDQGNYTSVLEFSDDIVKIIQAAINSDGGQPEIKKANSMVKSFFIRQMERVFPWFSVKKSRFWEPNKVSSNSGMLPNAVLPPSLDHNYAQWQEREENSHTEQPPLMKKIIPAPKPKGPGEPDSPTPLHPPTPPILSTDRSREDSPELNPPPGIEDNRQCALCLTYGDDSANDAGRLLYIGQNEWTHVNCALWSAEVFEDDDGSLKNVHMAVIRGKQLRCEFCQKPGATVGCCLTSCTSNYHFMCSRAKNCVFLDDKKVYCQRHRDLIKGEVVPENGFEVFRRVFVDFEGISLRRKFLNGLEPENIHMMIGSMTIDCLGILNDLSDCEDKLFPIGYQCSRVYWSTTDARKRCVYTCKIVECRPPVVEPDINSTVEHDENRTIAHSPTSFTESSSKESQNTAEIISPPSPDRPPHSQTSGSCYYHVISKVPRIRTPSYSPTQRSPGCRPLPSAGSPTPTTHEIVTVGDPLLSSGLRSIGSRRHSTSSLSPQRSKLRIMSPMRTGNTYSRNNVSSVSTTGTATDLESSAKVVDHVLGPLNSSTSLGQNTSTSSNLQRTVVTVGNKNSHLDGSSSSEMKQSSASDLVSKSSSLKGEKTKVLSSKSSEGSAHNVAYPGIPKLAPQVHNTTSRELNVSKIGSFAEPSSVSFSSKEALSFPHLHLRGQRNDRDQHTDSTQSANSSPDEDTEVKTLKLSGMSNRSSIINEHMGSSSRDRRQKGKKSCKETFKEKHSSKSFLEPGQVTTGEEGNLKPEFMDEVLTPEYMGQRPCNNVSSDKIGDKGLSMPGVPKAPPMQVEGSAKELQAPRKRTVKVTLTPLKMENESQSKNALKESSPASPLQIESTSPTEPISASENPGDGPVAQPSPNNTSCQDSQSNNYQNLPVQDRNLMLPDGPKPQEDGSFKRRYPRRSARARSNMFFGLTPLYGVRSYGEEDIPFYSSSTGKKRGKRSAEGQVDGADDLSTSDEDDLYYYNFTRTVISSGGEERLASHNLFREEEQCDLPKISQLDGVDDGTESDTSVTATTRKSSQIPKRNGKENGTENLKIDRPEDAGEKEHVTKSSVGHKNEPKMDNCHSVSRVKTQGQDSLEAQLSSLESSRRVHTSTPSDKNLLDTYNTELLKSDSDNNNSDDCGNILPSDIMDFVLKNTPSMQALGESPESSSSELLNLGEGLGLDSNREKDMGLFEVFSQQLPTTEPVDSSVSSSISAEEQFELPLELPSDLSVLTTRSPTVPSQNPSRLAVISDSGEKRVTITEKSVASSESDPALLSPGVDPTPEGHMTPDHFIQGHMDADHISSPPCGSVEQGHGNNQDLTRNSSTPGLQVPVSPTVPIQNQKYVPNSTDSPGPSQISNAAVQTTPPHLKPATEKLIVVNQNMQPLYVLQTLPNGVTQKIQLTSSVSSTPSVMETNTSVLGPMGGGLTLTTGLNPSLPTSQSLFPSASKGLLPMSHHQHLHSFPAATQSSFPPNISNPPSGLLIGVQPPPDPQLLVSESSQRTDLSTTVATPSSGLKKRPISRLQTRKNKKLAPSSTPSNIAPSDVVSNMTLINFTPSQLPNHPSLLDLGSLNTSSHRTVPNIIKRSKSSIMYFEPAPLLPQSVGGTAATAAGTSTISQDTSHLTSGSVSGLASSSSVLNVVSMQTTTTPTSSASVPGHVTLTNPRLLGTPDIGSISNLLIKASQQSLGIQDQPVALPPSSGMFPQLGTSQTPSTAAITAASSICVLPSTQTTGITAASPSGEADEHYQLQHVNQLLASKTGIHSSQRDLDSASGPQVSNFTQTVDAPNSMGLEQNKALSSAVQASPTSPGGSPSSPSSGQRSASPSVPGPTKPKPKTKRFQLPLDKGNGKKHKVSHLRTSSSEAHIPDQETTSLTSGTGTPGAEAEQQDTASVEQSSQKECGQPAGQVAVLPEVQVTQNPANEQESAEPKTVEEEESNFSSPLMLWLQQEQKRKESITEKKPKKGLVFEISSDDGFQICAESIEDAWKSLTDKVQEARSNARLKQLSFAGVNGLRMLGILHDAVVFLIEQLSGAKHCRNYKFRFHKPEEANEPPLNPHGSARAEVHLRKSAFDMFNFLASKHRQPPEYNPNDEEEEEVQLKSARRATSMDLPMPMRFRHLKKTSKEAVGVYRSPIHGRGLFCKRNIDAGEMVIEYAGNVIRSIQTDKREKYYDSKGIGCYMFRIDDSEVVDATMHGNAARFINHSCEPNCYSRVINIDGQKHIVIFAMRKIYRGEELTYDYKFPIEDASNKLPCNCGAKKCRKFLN

SMILES	Potency	outcome
OC(c1ccccc1)(c1ccccc1)C1CCN(CCCOc2ccc(-n3ccnn3)cc2)CC1	29 µM (active)	
FC(F)(F)Oc1ccc(OCCCN2CCC(=C(c3ccccc3)c3ccccc3)CC2)cc1		inactive; no saturation, 12%inh at 2mm
Cc1ccc(OCCCN2CCC(=C(c3ccccc3)c3ccccc3)CC2)cc1		inactive; no saturation, 25% inh at 2mm
FC(F)(F)Oc1ccc(OCCCN2CCC(C(c3ccccc3)c3ccccc3)CC2)cc1		inactive; no saturation, 12%inh at 2mm
CC(C)c1ccc(OCCCN2CCC(=C(c3ccccc3)c3ccccc3)CC2)cc1		inactive; no saturation, 15% inh at 1mm
[N-]=[N+]=Nc1ccc(OCCCN2CCC(C(O)(c3ccccc3)c3ccccc3)CC2)cc1	58 µM (active)	
Nc1ccc(OCCCN2CCC(C(O)(c3ccccc3)c3ccccc3)CC2)cc1	60.5 µM (active)	
COc1ccccc1C(=O)Nc1ccnn1C1CCN(CC2CCCCC2)CC1	42 µM (active)	
N#Cc1ccc(OCCCN2CCC(C(O)(c3ccccc3)C(F)(F)F)CC2)cc1 (centres undefined)	31 µM (active)	
N#Cc1ccc(COCCN2CCC(C(O)(c3ccccc3)c3ccccc3)CC2)cc1		inactive; no saturation, 50% inh at 1mm
OC(c1ccccc1)(c1ccccc1)C1CCN(CCCOc2ccc(C(F)(F)F)cc2)CC1	52 µM (active)	
OC(c1ccccc1)(c1ccccc1)C1CCN(CCCOc2ccc(-c3nn[nH]n3)cc2)CC1		inactive; interference with assay at higher dose, inactive up to 100 um
N#Cc1ccc(OCCCN2CCC(C(O)(c3ccccc3)c3ccccc3)CC2)cc1F	26.5 µM (active)	
NCc1ccc(OCCCN2CCC(C(O)(c3ccccc3)c3ccccc3)CC2)cc1	7.6 µM (active)	
CC(C)(C(=O)O)c1ccc(C(O)CCCN2CCC(C(O)(c3ccccc3)c3ccccc3)CC2)cc1 (centres undefined)		inactive; no activity up to 2 mm
FC(F)(F)c1ccc(OCCCN2CCC(C(c3ccccc3)c3ccccc3)CC2)cc1		inactive; no saturation, 36% inh at 2mm
c1ccc(OCCCN2CCC(=C(c3ccccc3)c3ccccc3)CC2)cc1		inactive; no saturation, 42% inh at 2mm
O=C(O)c1ccc(OCCCN2CCC(C(O)(c3ccccc3)c3ccccc3)CC2)cc1		inactive; no saturation, 34% inh. at 1mm
FC(F)(F)c1ccc(OCCCN2CCC(=C(c3ccccc3)c3ccccc3)CC2)cc1		inactive; no saturation, 25% inh at 2mm
